Cytotoxicity call data for 76 molecules are collected here from the antibiotic and cytotoxicity screens of Wong et al. (2023).

About 3,300 (8.5%) of roughly 39,000 compounds were called active. The sample holds actives, similar compounds and a random draw of the others, so the mix is not that of the screen.

The assay has as its system HepG2. Kind of assay: cytotoxicity call (relative viability < 0.9). As to conditions: 10 µM.
Turning to `C[C@@H]1CN([C@@H](C)CO)C(=O)Cc2cc(NS(=O)(=O)c3cn(C)cn3)ccc2O[C@H]1CN(C)Cc1ccc2c(c1)OCO2`, the cytotoxicity call was “inactive”.

As to `Cc1ccc(S(=O)(=O)N(C)C[C@H]2Oc3cc(C#Cc4ccncc4)ccc3S(=O)(=O)N([C@H](C)CO)C[C@@H]2C)cc1`, the cytotoxicity call was “active”. Next, `CN1CCC[C@@H](CC2c3ccccc3Sc3ccccc32)C1`: “active”; `C[C@H]1CN([C@@H](C)CO)C(=O)c2cccc(NC(=O)NC3CCCCC3)c2O[C@@H]1CN(C)Cc1ccc(Oc2ccccc2)cc1`: “inactive”; `C[C@@H]1CCCCO[C@@H](CN(C)Cc2ccc3c(c2)OCO3)[C@@H](C)CN([C@@H](C)CO)C(=O)c2cc(NC(=O)Nc3ccc4c(c3)OCO4)ccc2O1`: “active”. Next, `C[C@@H]1CCCCO[C@@H](CN(C)C(=O)Nc2ccccc2)[C@H](C)CN([C@H](C)CO)C(=O)c2cc(NC(=O)Nc3ccc(C(F)(F)F)cc3)ccc2O1`: “inactive”; `C[C@@H]1CN([C@H](C)CO)C(=O)c2cc(NC(=O)Nc3ccc(C(F)(F)F)cc3)ccc2O[C@@H](C)CCCCO[C@@H]1CN(C)CC1CCCCC1`: “active”. Next, `C[C@H]1CN([C@@H](C)CO)S(=O)(=O)c2ccc(C3=CCCCC3)cc2O[C@@H]1CN(C)S(=O)(=O)c1cn(C)cn1`: “inactive”; `O=C(NCc1cccc(F)c1)[C@H]1[C@H](CO)[C@H]2Cn3c(cccc3=O)[C@@H]1N2C(=O)c1cnccn1`: “inactive”; `Cc1ccc(S(=O)(=O)N2C[C@H](O)COC[C@@H]3O[C@@H](CC(=O)N[C@@H]4CCN(Cc5ccccc5)C4)CC[C@H]32)cc1`: “inactive”.

In the case of `C[C@@H]1CN([C@H](C)CO)C(=O)c2cc(NC(=O)Nc3ccc(F)cc3)ccc2O[C@@H](C)CCCCO[C@H]1CN(C)S(=O)(=O)c1ccccc1`, the cytotoxicity call is “inactive”. The same measure for `C[C@@H]1CN([C@H](C)CO)C(=O)c2cc(NS(=O)(=O)c3ccc(Cl)cc3)ccc2O[C@@H](C)CCCCO[C@H]1CN(C)Cc1ccc2c(c1)OCO2`: “inactive”. Next, `C[C@@H]1CN([C@H](C)CO)C(=O)CCCn2cc(nn2)CO[C@@H]1CN(C)C(=O)Nc1ccc(N2CCCCC2)cc1`: “inactive”; `Cc1ccc(Oc2ccccc2)c(NC(=O)c2ccccc2)c1`: “active”.

Regarding `C[C@@H]1CCCCO[C@@H](CN(C)S(=O)(=O)c2ccc(Cl)cc2)[C@@H](C)CN([C@H](C)CO)C(=O)c2cc(NC(=O)c3ccncc3)ccc2O1`, the cytotoxicity call was “inactive”. The same measure for `Cc1ccc(N(c2ccc(C)cc2)c2cccnc2)cc1`: “inactive”; for `Cc1noc(C)c1NC(=O)Nc1cccc2c1O[C@@H](CN(C)Cc1ccc(-c3ccccc3)cc1)[C@@H](C)CN([C@H](C)CO)C2=O`: “inactive”. The same measure for `C[C@@H]1CN([C@H](C)CO)S(=O)(=O)c2ccc(C#CCC3CCCC3)cc2O[C@@H]1CN(C)C(=O)c1cnccn1`: “inactive”; for `O=S1(=O)CC=CC1`: “inactive”; for `Cc1noc(C)c1NC(=O)Nc1ccc2c(c1)C(=O)N([C@H](C)CO)C[C@H](C)[C@H](CN(C)C(=O)c1ccccc1)OCCCC[C@@H](C)O2`: “inactive”.

Turning to `CO[C@H]1C[C@H](O[C@H]2[C@H](C)O[C@@H](O[C@@H]3/C(C)=C/C[C@@H]4C[C@@H](C[C@]5(C=C[C@H](C)[C@@H](C6CCCCC6)O5)O4)OC(=O)[C@@H]4C=C(C)[C@@H](O)[C@H]5OC/C(=C\C=C\[C@@H]3C)[C@]54O)C[C@@H]2OC)O[C@@H](C)[C@@H]1O`, the cytotoxicity call is “inactive”.

For the molecule `C[C@H]1CN([C@@H](C)CO)C(=O)c2ccccc2-c2ccccc2CO[C@@H]1CN(C)C(=O)Nc1ccccc1C(F)(F)F`, the cytotoxicity call is “inactive”. The same measure for `Cc1noc(C)c1NC(=O)N(C)C[C@H]1OCCCC[C@@H](C)Oc2ccc(NS(=O)(=O)c3ccccc3)cc2C(=O)N([C@@H](C)CO)C[C@@H]1C`: “inactive”. The same measure for `C[C@@H]1CCCCO[C@@H](CN(C)Cc2ccc(C(F)(F)F)cc2)[C@H](C)CN([C@H](C)CO)C(=O)c2cc(NC(=O)Nc3ccc4c(c3)OCO4)ccc2O1`: “active”.

For the molecule `CC(=O)O[C@@H]1[C@@H]2C[C@@H]([C@H]1OC(C)=O)[C@@H]1C(=O)N(C)C(=O)[C@@H]21`, the cytotoxicity call is “active”. Next, `CC(C)NC(=O)N[C@@H]1C=C[C@@H](CC(=O)NCCCN(C)C)O[C@@H]1CO`: “inactive”; `CN(C)CCN1C[C@@H]2CN(C(=O)[C@H]3CCOC3)C[C@H]2C1=O`: “inactive”; `Cc1noc(C)c1S(=O)(=O)Nc1cccc2c1O[C@H](CN(C)C(=O)NC(C)C)[C@H](C)CN([C@@H](C)CO)C2=O`: “inactive”.

Take `C[C@@H]1CCCCO[C@@H](CN(C)CC2CCCCC2)[C@@H](C)CN([C@@H](C)CO)C(=O)c2cc(NS(=O)(=O)c3ccccc3)ccc2O1`: the cytotoxicity call is “inactive”.

On to `C[C@H](CO)N1C[C@H](C)[C@H](CN(C)S(=O)(=O)c2ccc(F)cc2)Oc2ccc(NC(=O)c3ccncc3)cc2CC1=O`, for which the cytotoxicity call is “inactive”.

`O=C(Nc1ccccc1C(=O)O)c1nnc[nH]1`: the cytotoxicity call is “inactive”. For the molecule `C[C@@H]1CCCCO[C@@H](CN(C)C(=O)Cc2ccccc2)[C@@H](C)CN([C@@H](C)CO)C(=O)c2cc(NC(=O)Nc3ccc4c(c3)OCO4)ccc2O1`, the cytotoxicity call was “inactive”. As to `COc1ccc(S(=O)(=O)Nc2ccc3c(c2)CC(=O)N([C@H](C)CO)C[C@@H](C)[C@H](CN(C)S(=O)(=O)c2cccs2)O3)cc1`, the cytotoxicity call was “inactive”. Regarding `COc1ccc(S(=O)(=O)Nc2ccc3c(c2)CC(=O)N([C@H](C)CO)C[C@@H](C)[C@H](CN(C)CC2CC2)O3)cc1`, the cytotoxicity call is “inactive”.

For the molecule `C[C@H]1CN([C@@H](C)CO)S(=O)(=O)c2ccc(C#Cc3cccc(F)c3)cc2O[C@@H]1CN(C)S(=O)(=O)c1ccccc1F`, the cytotoxicity call was “inactive”. The same measure for `C[C@@H]1CCCCO[C@@H](CN(C)Cc2ccc3c(c2)OCO3)[C@H](C)CN([C@H](C)CO)C(=O)c2cc(NC(=O)Nc3ccc4c(c3)OCO4)ccc2O1`: “active”; for `COc1cccc(NC(=O)N(C)C[C@@H]2Oc3cc(C#CC4(O)CCCC4)ccc3S(=O)(=O)N([C@@H](C)CO)C[C@@H]2C)c1`: “inactive”; for `C[C@H]1CN([C@@H](C)CO)C(=O)c2cc(NC(=O)Cc3ccccc3)ccc2O[C@H]1CN(C)Cc1ccc(Oc2ccccc2)cc1`: “inactive”. In the case of `[N-]=[N+]=Nc1ccccc1C[C@@]1(C(=O)N2CCCCC2)N=C(c2ccc(OCCCO)cc2)O[C@@H]1c1ccccc1`, the cytotoxicity call was “inactive”. As to `C[N+](C)(C)CCCCNC(=O)[C@@H]1C[C@@H]2C(=O)N3CCC[C@H]3C(=O)N2[C@@H]1c1cccc(OCCO)c1`, the cytotoxicity call was “inactive”. The same measure for `Cc1noc(C)c1NC(=O)N(C)C[C@@H]1OCCCC[C@@H](C)Oc2ccc(NC(=O)C3CCCCC3)cc2C(=O)N([C@H](C)CO)C[C@H]1C`: “inactive”.

For the molecule `C[C@H](CO)N1C[C@H](C)[C@@H](CN(C)Cc2ccc(-c3ccccc3)cc2)Oc2ccc(NC(=O)CCC(F)(F)F)cc2CC1=O`, the cytotoxicity call was “inactive”. Next, `C[C@@H]1CCCCO[C@@H](CN(C)Cc2ccccc2)[C@H](C)CN([C@@H](C)CO)C(=O)c2cc(NC(=O)CCC(F)(F)F)ccc2O1`: “inactive”; `CCOC(=O)CN1CCN(C=O)CC1`: “active”; `C[C@@H]1CN([C@@H](C)CO)S(=O)(=O)c2ccc(C#Cc3ccncc3)cc2O[C@H]1CN(C)S(=O)(=O)c1ccc(F)cc1`: “active”. The same measure for `C[C@@H]1CN([C@H](C)CO)C(=O)c2cc(NC(=O)Nc3ccc4c(c3)OCO4)ccc2O[C@@H](C)CCCCO[C@@H]1CN(C)CC1CCCCC1`: “inactive”; for `O=C(NCCCN1CCOCC1)c1ccc(Cl)cc1`: “inactive”; for `N[C@@H](CN1C=CC(=O)C(=O)C1)C(=O)O`: “inactive”. Take `C[C@H](CO)N1C[C@H](C)[C@H](CN(C)S(=O)(=O)c2cccs2)OCCCC[C@H](C)Oc2ccc(NS(=O)(=O)c3cn(C)cn3)cc2C1=O`: the cytotoxicity call is “inactive”. The same measure for `C[C@H](CO)N1C[C@H](C)[C@H](CN(C)C(=O)Nc2cccc3ccccc23)Oc2ccc(NC(=O)C3CCCCC3)cc2C1=O`: “inactive”; for `C[C@@H]1CCCCO[C@@H](CN(C)CC2CC2)[C@@H](C)CN([C@H](C)CO)C(=O)c2cc(NC(=O)Nc3ccc(F)cc3)ccc2O1`: “inactive”.

In the case of `C[C@@H]1CN([C@H](C)CO)C(=O)c2cc(NC(=O)NC3CCCCC3)ccc2O[C@@H](C)CCCCO[C@@H]1CN(C)C(=O)NC1CCCCC1`, the cytotoxicity call is “inactive”.

As for `COCCOC(=O)N1C(=O)[C@@]2(c3ccccc31)[C@H](c1ccc(O)cc1)N1[C@H](c3ccccc3)[C@H](c3ccccc3)OC(=O)[C@H]1[C@@H]2C(=O)N1CCc2cc(OC)c(OC)cc2C1`, the cytotoxicity call was “inactive”. Next, `C[C@@H]1CCCCO[C@@H](CN(C)C(=O)NC2CCCCC2)[C@@H](C)CN([C@H](C)CO)C(=O)c2cc(NC(=O)Nc3ccc(F)cc3)ccc2O1`: “inactive”; `O=C1O[C@H](c2ccccc2)[C@H](c2ccccc2)N2[C@H]1[C@@H](C(=O)O)[C@]1(C(=O)Nc3ccc(C#CC4=CCCCC4)cc31)[C@H]2c1ccc(O)cc1`: “inactive”; `CC(C)NC(=O)N(C)C[C@@H]1Oc2c(NS(=O)(=O)c3ccccc3)cccc2C(=O)N([C@@H](C)CO)C[C@@H]1C`: “inactive”. Next, `C[C@@H]1CN([C@@H](C)CO)C(=O)c2cc(NS(=O)(=O)c3ccc(Cl)cc3)ccc2O[C@@H](C)CCCCO[C@H]1CN(C)C(=O)Cc1ccccc1`: “inactive”; `Cl.N=C(NN=Cc1ccc(Cl)cc1)NN=Cc1ccc(Cl)cc1`: “inactive”. With `C[C@H](CO)N1C[C@H](C)[C@@H](CN(C)S(C)(=O)=O)Oc2c(NC(=O)CCCCCC(=O)Nc3ccccc3N)cccc2C1=O`, the cytotoxicity call is “inactive”.

Take `Cc1ccc(S(=O)(=O)N(C)C[C@H]2Oc3ccc(NC(=O)Nc4ccc(C(F)(F)F)cc4)cc3CC(=O)N([C@H](C)CO)C[C@H]2C)cc1`: the cytotoxicity call is “active”. Next, `COC(=O)CCCCCCC(=O)Nc1ccc([C@H]2O[C@H](CSc3nc(-c4ccccc4)c(-c4ccccc4)o3)C[C@H](c3ccc(NC(=O)CCCCCCC(=O)OC)cc3)O2)cc1`: “inactive”; `C[C@@H]1CN([C@@H](C)CO)C(=O)Cc2cc(NC(=O)Nc3cccc4ccccc34)ccc2O[C@@H]1CN(C)CC1CCCCC1`: “active”. The same measure for `C[C@@H]1CN([C@@H](C)CO)C(=O)c2cc(NC(=O)Nc3ccc(C(F)(F)F)cc3)ccc2O[C@@H](C)CCCCO[C@@H]1CN(C)S(=O)(=O)c1ccccc1`: “inactive”; for `C[C@@H]1CCCCO[C@@H](CN(C)C(=O)Nc2ccc(F)cc2)[C@H](C)CN([C@H](C)CO)C(=O)c2cc(NC(=O)NC3CCCCC3)ccc2O1`: “inactive”. The same measure for `C[C@@H]1CN([C@H](C)CO)C(=O)c2cc(NC(=O)CCN3CCOCC3)ccc2O[C@@H]1CN(C)S(=O)(=O)c1ccc(F)cc1`: “inactive”; for `O=C(C[C@@H]1C[C@@H]2c3cc(NC(=O)c4ccc5c(c4)OCO5)ccc3O[C@@H]2[C@H](CO)O1)NCc1cccnc1`: “inactive”; for `C[C@H]1CCCCO[C@@H](CN(C)C(=O)c2ccncc2)[C@@H](C)CN([C@@H](C)CO)C(=O)c2cc(NC(=O)NC3CCCCC3)ccc2O1`: “inactive”. `Cc1noc(C)c1S(=O)(=O)Nc1ccc2c(c1)C(=O)N([C@H](C)CO)C[C@H](C)[C@H](CN(C)C(=O)Nc1ccc(C(F)(F)F)cc1)OCCCC[C@H](C)O2`: the cytotoxicity call is “inactive”.

For the molecule `COc1ccc([Si](C)(C)[C@@H]2[C@@H](CC(=O)N3Cc4ccccc4C[C@H]3CO)O[C@]3(C(=O)N(Cc4ccc(I)cc4)c4ccccc43)[C@H]2C)cc1`, the cytotoxicity call is “inactive”. The same measure for `CC(C)NC(=O)Nc1ccc2c(c1)C(=O)N([C@H](C)CO)C[C@@H](C)[C@H](CN(C)Cc1ccc(C(=O)O)cc1)O2`: “inactive”; for `C=CCN1C(=O)[C@@]2(O[C@H](CCOC(=O)NCCCCCC(=O)NO)[C@@H]([Si](C)(C)c3ccc(OC)cc3)[C@@H]2C)c2cc(I)ccc21`: “inactive”.

`C[C@@H]1CCCCO[C@H](CN(C)Cc2ccc(C(F)(F)F)cc2)[C@H](C)CN([C@@H](C)CO)C(=O)c2cc(NC(=O)C3CCCCC3)ccc2O1`: the cytotoxicity call was “active”. Next, `O=C(C[C@H]1C=C[C@H](NC(=O)C2CC2)[C@@H](CO)O1)NCCCN1CCOCC1`: “inactive”; `COc1ccc(CN(C)C[C@H]2Oc3ccc(NS(=O)(=O)c4cn(C)cn4)cc3CC(=O)N([C@@H](C)CO)C[C@H]2C)cc1`: “inactive”; `COc1ccc(NC(=O)Nc2ccc3c(c2)C(=O)N([C@@H](C)CO)C[C@H](C)[C@H](CN(C)Cc2ccc(Oc4ccccc4)cc2)O3)cc1`: “inactive”. The same measure for `COc1ccc(NC(=O)Nc2ccc3c(c2)C(=O)N([C@H](C)CO)C[C@H](C)[C@@H](CN(C)Cc2ccccc2)OCCCC[C@H](C)O3)cc1`: “inactive”.
